# About 8,800 targets were measured; listed, in parts, are those with a hit and a random draw of the rest. About 0.5% of all pairs of compound and target were hits. Unmarked numbers belong to inactive results.
# Compound: NC(=O)Nc1cc(-c2cccc(F)c2)sc1C(=O)N[C@H]1CCCNC1
# Assay: log2 fold change, soluble protein after heating vs DMSO (PISA); higher = thermal stabilisation; K562 lysate, 10 uM; active = over 0.2 and 3.5 SD of the protein, either way, in both replicates (recomputed)
# Procedure, shortened: (§1)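 Log-two fold change in thermal stability relative to solvent controls is reported from duplicates. For each sample, crude K562 extract from dounce-homogenised pellets in PBS pH 7.4 with 1 mM MgCl2, at 1 mg/mL protein, was treated with 10 μM compound for 30 min. Aliquots heated for 3 min across 48°C-58°C were pooled, brought to 0.5% NP-40 at 4°C and cleared at 21,000xg for 90 min. The supernatant was quantified by TMTpro 16plex LC-MS/MS with channel sums equalised.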
# Sequence of UniProt Q93074 (Q93074 whole entry, looked up): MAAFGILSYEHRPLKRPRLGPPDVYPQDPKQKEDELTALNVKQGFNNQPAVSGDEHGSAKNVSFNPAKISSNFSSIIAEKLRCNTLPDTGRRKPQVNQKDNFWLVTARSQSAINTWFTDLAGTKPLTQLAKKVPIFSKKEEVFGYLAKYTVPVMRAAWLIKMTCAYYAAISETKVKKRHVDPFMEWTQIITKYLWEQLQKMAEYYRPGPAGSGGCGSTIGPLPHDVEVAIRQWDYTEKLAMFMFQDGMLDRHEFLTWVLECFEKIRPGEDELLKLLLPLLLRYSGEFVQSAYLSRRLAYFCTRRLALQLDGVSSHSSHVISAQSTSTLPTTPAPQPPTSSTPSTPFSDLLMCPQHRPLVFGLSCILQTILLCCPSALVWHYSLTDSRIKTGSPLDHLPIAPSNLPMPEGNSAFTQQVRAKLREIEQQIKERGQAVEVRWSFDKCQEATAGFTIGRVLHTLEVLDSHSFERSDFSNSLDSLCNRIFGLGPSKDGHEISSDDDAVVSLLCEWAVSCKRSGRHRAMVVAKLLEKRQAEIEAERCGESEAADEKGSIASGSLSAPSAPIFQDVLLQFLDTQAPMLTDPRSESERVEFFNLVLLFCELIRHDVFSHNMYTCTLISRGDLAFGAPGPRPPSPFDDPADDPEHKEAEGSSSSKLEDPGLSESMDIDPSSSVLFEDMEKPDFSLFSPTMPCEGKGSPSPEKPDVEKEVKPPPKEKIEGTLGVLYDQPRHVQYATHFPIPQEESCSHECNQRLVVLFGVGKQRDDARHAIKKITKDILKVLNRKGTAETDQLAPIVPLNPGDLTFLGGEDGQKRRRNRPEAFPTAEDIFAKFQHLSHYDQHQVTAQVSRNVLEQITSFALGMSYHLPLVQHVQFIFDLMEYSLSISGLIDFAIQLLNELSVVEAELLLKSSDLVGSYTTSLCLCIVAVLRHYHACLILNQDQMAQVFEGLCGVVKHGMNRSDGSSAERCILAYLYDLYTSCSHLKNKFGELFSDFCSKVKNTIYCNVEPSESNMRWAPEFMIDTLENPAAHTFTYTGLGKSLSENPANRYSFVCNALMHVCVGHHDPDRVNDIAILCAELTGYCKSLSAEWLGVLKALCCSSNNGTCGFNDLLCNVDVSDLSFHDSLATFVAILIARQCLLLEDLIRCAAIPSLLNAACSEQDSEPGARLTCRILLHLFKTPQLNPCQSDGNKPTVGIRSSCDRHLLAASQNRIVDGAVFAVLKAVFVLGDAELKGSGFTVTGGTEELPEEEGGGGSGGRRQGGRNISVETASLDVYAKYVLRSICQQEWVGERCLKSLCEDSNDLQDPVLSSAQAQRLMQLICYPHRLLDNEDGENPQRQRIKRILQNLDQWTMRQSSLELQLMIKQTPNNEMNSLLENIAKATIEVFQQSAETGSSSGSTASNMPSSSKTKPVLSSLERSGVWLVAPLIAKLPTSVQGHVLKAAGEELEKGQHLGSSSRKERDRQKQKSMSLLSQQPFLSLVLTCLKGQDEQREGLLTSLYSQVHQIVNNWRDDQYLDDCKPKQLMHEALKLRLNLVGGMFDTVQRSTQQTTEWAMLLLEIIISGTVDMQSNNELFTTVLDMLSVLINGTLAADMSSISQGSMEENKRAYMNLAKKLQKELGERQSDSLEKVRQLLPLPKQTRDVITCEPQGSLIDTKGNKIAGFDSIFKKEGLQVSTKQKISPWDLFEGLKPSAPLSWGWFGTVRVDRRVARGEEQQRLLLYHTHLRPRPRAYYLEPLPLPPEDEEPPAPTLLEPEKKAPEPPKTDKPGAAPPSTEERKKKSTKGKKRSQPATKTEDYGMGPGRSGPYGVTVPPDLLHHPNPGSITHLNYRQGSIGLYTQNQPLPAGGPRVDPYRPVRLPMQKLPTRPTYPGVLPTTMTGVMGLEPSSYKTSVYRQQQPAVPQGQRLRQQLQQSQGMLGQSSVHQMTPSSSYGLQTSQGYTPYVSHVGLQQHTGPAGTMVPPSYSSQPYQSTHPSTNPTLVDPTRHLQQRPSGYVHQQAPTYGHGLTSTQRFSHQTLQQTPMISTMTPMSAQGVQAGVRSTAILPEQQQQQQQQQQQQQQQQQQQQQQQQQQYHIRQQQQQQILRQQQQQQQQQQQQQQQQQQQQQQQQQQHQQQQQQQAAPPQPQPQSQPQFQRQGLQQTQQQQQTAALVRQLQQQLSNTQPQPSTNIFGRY
# Sequence of UniProt Q9BTT4 (Q9BTT4 whole entry, looked up): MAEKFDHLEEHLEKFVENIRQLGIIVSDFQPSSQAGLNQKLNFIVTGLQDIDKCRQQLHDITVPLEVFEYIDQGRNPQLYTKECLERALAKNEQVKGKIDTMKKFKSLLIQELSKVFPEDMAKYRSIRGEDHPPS
# Sequence of UniProt Q96RQ3 (Q96RQ3 whole entry, looked up): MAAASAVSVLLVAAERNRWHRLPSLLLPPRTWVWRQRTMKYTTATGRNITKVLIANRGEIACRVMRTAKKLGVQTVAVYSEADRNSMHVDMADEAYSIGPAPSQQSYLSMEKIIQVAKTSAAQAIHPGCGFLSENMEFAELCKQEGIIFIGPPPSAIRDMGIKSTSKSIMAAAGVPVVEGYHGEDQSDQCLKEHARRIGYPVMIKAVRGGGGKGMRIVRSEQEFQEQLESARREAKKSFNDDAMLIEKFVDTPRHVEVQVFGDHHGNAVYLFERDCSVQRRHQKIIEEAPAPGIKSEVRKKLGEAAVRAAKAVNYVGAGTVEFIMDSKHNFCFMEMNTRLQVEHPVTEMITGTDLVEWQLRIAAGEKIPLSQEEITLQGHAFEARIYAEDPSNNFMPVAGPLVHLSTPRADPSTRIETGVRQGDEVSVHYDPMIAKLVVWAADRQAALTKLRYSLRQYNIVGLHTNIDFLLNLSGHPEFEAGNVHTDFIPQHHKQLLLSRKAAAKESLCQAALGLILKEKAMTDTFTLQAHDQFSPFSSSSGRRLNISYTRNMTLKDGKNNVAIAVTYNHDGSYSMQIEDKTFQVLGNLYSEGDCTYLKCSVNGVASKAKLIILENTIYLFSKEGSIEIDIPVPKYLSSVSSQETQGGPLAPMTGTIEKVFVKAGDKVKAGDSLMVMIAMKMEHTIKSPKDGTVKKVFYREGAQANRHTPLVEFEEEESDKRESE
# Sequence of UniProt Q9P2J5 (Q9P2J5 whole entry, looked up): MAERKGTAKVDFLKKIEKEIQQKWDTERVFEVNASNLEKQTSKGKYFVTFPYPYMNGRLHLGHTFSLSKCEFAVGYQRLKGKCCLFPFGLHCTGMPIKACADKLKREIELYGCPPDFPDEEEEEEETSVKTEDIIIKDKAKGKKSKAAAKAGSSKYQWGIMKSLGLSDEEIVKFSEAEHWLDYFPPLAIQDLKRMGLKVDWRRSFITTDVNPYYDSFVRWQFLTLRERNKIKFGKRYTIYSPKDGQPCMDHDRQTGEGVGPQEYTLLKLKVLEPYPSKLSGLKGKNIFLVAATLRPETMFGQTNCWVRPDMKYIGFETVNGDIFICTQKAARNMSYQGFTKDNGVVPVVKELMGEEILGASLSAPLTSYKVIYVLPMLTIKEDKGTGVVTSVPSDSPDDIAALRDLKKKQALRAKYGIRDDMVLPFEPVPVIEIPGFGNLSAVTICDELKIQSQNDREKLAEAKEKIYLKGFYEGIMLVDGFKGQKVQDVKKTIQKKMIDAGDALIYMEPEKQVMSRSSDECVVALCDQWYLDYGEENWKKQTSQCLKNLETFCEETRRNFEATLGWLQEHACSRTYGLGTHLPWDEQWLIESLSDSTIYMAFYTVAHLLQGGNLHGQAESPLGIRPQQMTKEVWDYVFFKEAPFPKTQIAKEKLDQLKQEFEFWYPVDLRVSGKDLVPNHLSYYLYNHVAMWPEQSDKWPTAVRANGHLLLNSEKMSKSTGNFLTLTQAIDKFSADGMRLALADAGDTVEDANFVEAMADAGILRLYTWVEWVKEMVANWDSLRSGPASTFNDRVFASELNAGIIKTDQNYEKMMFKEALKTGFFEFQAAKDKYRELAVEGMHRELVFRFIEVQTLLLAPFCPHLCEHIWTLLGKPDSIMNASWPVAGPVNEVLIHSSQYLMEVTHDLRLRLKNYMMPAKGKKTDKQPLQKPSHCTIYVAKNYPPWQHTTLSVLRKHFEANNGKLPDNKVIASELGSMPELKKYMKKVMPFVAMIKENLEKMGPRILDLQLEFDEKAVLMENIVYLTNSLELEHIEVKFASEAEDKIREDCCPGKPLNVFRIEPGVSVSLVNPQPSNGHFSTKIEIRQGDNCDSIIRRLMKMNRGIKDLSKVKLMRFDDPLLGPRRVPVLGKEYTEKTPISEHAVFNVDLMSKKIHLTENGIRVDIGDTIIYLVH
# Sequence of UniProt Q15013 (Q15013 whole entry, looked up): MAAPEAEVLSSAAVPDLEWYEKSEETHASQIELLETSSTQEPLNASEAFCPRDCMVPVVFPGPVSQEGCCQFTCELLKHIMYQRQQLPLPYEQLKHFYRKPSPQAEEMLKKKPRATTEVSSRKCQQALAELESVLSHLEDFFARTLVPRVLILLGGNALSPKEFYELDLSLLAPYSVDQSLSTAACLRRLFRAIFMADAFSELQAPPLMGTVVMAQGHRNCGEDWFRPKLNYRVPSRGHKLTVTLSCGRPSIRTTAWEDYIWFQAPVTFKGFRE
# Sequence of UniProt Q13015 (Q13015 whole entry, looked up): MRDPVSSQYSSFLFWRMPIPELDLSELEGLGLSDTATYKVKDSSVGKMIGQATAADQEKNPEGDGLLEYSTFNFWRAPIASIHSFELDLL
# Sequence of UniProt Q9UBB5 (Q9UBB5 whole entry, looked up): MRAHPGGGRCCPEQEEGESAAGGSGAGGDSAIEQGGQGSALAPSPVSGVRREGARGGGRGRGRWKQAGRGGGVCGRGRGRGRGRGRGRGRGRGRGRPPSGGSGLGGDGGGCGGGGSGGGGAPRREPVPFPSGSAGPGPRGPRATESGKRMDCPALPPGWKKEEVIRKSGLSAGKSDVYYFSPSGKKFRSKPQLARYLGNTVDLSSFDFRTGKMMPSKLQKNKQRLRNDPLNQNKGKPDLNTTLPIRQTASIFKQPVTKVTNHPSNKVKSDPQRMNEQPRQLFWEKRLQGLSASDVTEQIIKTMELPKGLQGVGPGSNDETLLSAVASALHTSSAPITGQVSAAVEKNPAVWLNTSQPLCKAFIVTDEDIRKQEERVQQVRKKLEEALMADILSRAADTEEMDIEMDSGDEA
row,Target,log2 fold change
1,LARS2 (UniProt Q15031),0.089
2,MCCC1 (UniProt Q96RQ3),0.035
3,MIF (UniProt P14174),0.035
4,LAMP1 (UniProt P11279),0.016
5,MED12 isoform 2 (UniProt Q93074),0.034
6,MAP4 (UniProt E7EVA0),0.024
7,MED10 (UniProt Q9BTT4),-0.082
8,KLC2 (UniProt Q9H0B6),0.012
9,LRWD1 (UniProt Q9UFC0),0.053
10,MBD2 (UniProt Q9UBB5),-0.009
11,LARS (UniProt Q9P2J5),0.034
12,MON2 isoform 5 (UniProt Q7Z3U7),0.021
13,MAD2L1BP isoform 3 (UniProt Q15013),-0.019
14,MLLT11 (UniProt Q13015),0.107
15,LIG3 (UniProt P49916),0.059
16,LIMS1 isoform 3 (UniProt P48059),-0.065

# Compound: NC(=O)c1cnc(N[C@@H]2CCCC[C@@H]2N)nc1Nc1cccc(-n2nccn2)c1
# Assay: as above
# Procedure, shortened: as §1
row,Target,log2 fold change
1,MITD1 (UniProt Q8WV92),0.07
2,LYRM4 (UniProt Q9HD34),-0.036
3,LSG1 (UniProt Q9H089),-0.014
4,MED8 isoform 2 (UniProt Q96G25),0.016
5,LARP4B (UniProt Q92615),-0.001
6,MPDZ (UniProt O75970),-0.041
7,LGALS3BP (UniProt Q08380),0.125
8,MCMBP (UniProt Q9BTE3),0.014
9,MIPEP (UniProt Q99797),0.01
10,MED17 (UniProt Q9NVC6),0.038
11,MLH1 (UniProt P40692),0.067
12,LIG4 (UniProt P49917),-0.045
13,MPZL1 (UniProt O95297),0.026
14,MAPK9 (UniProt P45984),0.009
15,MAP2K7 isoform 4 (UniProt O14733),0.001
16,MFF isoform 2 (UniProt Q9GZY8),0.016
17,LYAR (UniProt Q9NX58),-0.016
18,MECR (UniProt Q9BV79),0.02
19,MAPKAPK3 (UniProt Q16644),0.013
20,MAP3K4 (UniProt Q9Y6R4),0.045

row,Target,log2 fold change
1,MAST4 (UniProt O15021),0.021
2,MINDY1 isoform 3 (UniProt Q8N5J2),0.548 (active)
3,LYSMD3 (UniProt Q7Z3D4),0.057
4,LARS2 (UniProt Q15031),0.044
5,MCCC1 (UniProt Q96RQ3),0.008
6,MIF (UniProt P14174),0
7,LAMP1 (UniProt P11279),-0.003
8,MED12 isoform 2 (UniProt Q93074),0.019
9,MAP4 (UniProt E7EVA0),0.016
10,MED10 (UniProt Q9BTT4),0.025
11,KLC2 (UniProt Q9H0B6),0.013
12,LRWD1 (UniProt Q9UFC0),0.017
13,MBD2 (UniProt Q9UBB5),-0.003
14,LARS (UniProt Q9P2J5),0
15,MON2 isoform 5 (UniProt Q7Z3U7),0.005
16,MAD2L1BP isoform 3 (UniProt Q15013),0.048
17,MLLT11 (UniProt Q13015),0.011
18,LIG3 (UniProt P49916),0.008
19,LIMS1 isoform 3 (UniProt P48059),-0.007

# Compound: NC1(c2ccc(-c3nc4ccn5c(=O)[nH]nc5c4cc3-c3ccccc3)cc2)CCC1
# Assay: as above
# Procedure, shortened: as §1
row,Target,log2 fold change
1,MITD1 (UniProt Q8WV92),-0.047
2,LYRM4 (UniProt Q9HD34),-0.005
3,LSG1 (UniProt Q9H089),0.032
4,MED8 isoform 2 (UniProt Q96G25),0.024
5,LARP4B (UniProt Q92615),0.008
6,MPDZ (UniProt O75970),0.112
7,LGALS3BP (UniProt Q08380),0.137
8,MCMBP (UniProt Q9BTE3),-0.033
9,MIPEP (UniProt Q99797),0.054
10,MED17 (UniProt Q9NVC6),0.005
11,MLH1 (UniProt P40692),-0.046
12,LIG4 (UniProt P49917),-0.005
13,MPZL1 (UniProt O95297),0.028
14,MAPK9 (UniProt P45984),0.012
15,MAP2K7 isoform 4 (UniProt O14733),0.002
16,MFF isoform 2 (UniProt Q9GZY8),-0.026
17,LYAR (UniProt Q9NX58),-0.012
18,MECR (UniProt Q9BV79),-0.028
19,MAPKAPK3 (UniProt Q16644),0.009
20,MAP3K4 (UniProt Q9Y6R4),-0.021

row,Target,log2 fold change
1,MAST4 (UniProt O15021),0.059
2,MINDY1 isoform 3 (UniProt Q8N5J2),0.038
3,LYSMD3 (UniProt Q7Z3D4),0.023
4,LARS2 (UniProt Q15031),-0.036
5,MCCC1 (UniProt Q96RQ3),-0.045
6,MIF (UniProt P14174),0.033
7,LAMP1 (UniProt P11279),-0.017
8,MED12 isoform 2 (UniProt Q93074),0.002
9,MAP4 (UniProt E7EVA0),-0.1
10,MED10 (UniProt Q9BTT4),-0.045
11,KLC2 (UniProt Q9H0B6),-0.036
12,LRWD1 (UniProt Q9UFC0),-0.033
13,MBD2 (UniProt Q9UBB5),0.024
14,LARS (UniProt Q9P2J5),-0.024
15,MON2 isoform 5 (UniProt Q7Z3U7),-0.003
16,MAD2L1BP isoform 3 (UniProt Q15013),-0.056
17,MLLT11 (UniProt Q13015),0.055
18,LIG3 (UniProt P49916),0.011
19,LIMS1 isoform 3 (UniProt P48059),0.001
